Compound activity deposited in PubChem BioAssay by National Center for Advancing Translational Sciences (NCATS).
IMPase inh = cell-permeable inhibitors of inositol monophosphatase (IMPase). AID 901. 120,000 tested, under 10 active. CHO-M1 cells, IP1 accumulation, HTRF TR-FRET ratio. P97697. inhibition (IP1 accumulation), % at 46.1 µM; active means well fitted curve in the direction sought with a large enough effect in the signal ratio, not every such curve was filed as active; inconclusive means small, poorly fitted or top-dose-only effect, or a change in a side signal; inactive means no such curve, though single readings can be large or run the other way; the % refers to the signal ratio;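 further: cells stimulated with carbachol in lithium chloride buffer; plate controls were DMSO basal wells for no effect and reference inhibitor wells for full effect; higher means more IMPase inhibition seen as more IP1 and lower FRET ratio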
Target sequence (P97697 whole entry, looked up): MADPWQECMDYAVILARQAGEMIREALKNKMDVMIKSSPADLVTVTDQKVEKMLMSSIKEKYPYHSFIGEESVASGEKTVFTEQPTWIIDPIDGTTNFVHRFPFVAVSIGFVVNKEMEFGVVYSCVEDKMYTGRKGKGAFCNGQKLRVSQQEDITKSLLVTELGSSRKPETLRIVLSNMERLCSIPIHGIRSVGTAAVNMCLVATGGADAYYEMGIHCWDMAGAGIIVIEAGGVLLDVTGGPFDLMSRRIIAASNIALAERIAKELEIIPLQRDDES
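Measured: the HTRF emission ratio (665/620 nm) plus the 620 nm donor channel, each fitted to the Hill equation to give AC50. Cells were CHO-M1 given compounds up to 46 uM and a 30 min carbachol stimulation at 37C.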
IMPase Li cell = cell-permeable IMPase inhibitors with lithium potentiation; CHO-M1 cells, IP1 TR-FRET (IP-One), carbachol + lithium; actives 0.35% (n = 210,000); Potency, µM (doses to about 59.4 µM), for the others: at the top dose activity, negative = IMPase inhibition, most hits filed as inhibitors;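 further: IP1 builds up when IMPase is blocked and the TR-FRET signal falls; potency means the concentration at half of the fitted maximal effect; plate controls were basal vehicle for no effect and high inhibitor control for full effect; nearly all actives have a fitted effect of over 50% in size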
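Readout is a homogeneous TR-FRET IP1 immunoassay (Ex 320, Em 665 and 620), where raised cytosolic IP1 lowers signal. Cells were CHO-M1 treated 30 min at 37C with test compounds plus a little lithium; AC50 values came from Hill-equation fitting.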
PNC assembly inh = blocks assembly of the perinucleolar compartment; PC3M PTB-GFP, PNC prevalence imaging, 16 h; active compounds read low; activity change (PNC), negative = inhibition, % at 10 µM; AID 2417; actives 3.1% (n = 140,000);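 active means readout at or below -70, meaning at least 70% loss of cells showing the perinucleolar compartment, a nuclear body marking cancer cells; inconclusive means readout between -30 and a set limit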;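 further: plate controls were DMSO wells for no effect and camptothecin positive control wells for full effect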
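PC3M cells stably expressing PTB-GFP, 750–1000 cells/well, treated 16 h at 37 °C with compound (23 nl of library stock), in duplicate. After paraformaldehyde fixation and Hoechst stain, imaged at 20x; PNC prevalence scored by image analysis.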
ALDH1A1 inh = ALDH1A1 (human) enzyme inhibition | Purified ALDH1A1, NADH fluorescence, propionaldehyde substrate | actives 7.3% (n = 220,000) | Potency, µM (titrated, usually from 75.3 µM), without a hit: at the highest dose activity, negative = inhibition, most hits filed as inhibitors; active means well fitted inhibition curve with a large enough effect, not every such curve was filed as active; inconclusive means small, poorly fitted or top-dose-only effect, or another doubt; inactive means no such curve, though single readings can be large or run the other way;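 further: potency means the concentration at half of the fitted maximal effect; plate controls were no enzyme wells and a reference inhibitor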
Target sequence (P00352 whole entry, looked up): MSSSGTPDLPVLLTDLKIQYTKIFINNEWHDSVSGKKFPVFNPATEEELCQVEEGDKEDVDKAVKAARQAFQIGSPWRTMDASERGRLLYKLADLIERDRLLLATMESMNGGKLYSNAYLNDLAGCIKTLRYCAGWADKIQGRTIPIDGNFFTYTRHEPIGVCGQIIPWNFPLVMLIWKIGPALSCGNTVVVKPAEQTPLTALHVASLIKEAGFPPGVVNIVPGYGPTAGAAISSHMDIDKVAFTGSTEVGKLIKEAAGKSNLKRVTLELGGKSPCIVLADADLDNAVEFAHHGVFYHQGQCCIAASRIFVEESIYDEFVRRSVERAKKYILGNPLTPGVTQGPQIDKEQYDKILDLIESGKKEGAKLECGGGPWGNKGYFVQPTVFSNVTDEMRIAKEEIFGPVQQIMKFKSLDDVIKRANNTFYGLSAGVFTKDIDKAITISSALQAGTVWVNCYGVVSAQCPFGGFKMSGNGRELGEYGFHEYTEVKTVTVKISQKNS
ALOX12 inhib = inhibitors of human 12-lipoxygenase (ALOX12) | P18054 | purified 12-hLO, xylenol orange hydroperoxide absorbance | Potency, µM (doses to about 57.1 µM), inactives show at the top dose activity change, negative = inhibition, most hits filed as inhibitors | actives 0.12% (n = 150,000) | AID 1452; further: potency means the concentration at half of the fitted maximal effect; nearly all actives have a fitted effect of over 55% in size
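Xylenol orange chromogenic assay: hydroperoxide from 12hLO oxidises Fe(II), giving red-shifted Fe(III)-XO absorbance. Conditions: 150 nM enzyme, 40 uM arachidonic acid, 25 mM Hepes pH 7.0, 0.01% Triton X-100, 30 min, room temperature.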
HPGD block = inhibitors of human 15-hydroxyprostaglandin dehydrogenase (HPGD); AID 894; Potency, µM, for inactives: top-dose activity change, negative = inhibition, most hits filed as inhibitors; purified HPGD, NADH fluorescence kinetic, PGE2 substrate; P15428; actives 4.3% (n = 150,000); active means well fitted inhibition curve with a large enough effect, not every such curve was filed as active; inconclusive means small, poorly fitted or top-dose-only effect, or another doubt; inactive means no such curve, though single readings can be large or run the other way; further: potency means the concentration at half of the fitted maximal effect
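NADH formation kinetics: reaction with 30 uM PGE2 and 1 mM NAD+ (final), 20 nM enzyme, Tris-HCl pH 8 with Tween 20, after 15 min compound preincubation at room temperature. Fluorescence change, last versus first of five reads.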
* marks the source's active call; other numbers are inactive results; ? = inconclusive; nt = no result given; [ ] = dose if it differs, or a comment. Shown are actives, neighbours in structure and some others; about 11% of the full set was active somewhere. Unless noted, the call rests on the fitted dose curve; in most records, active means well fitted curve in the direction sought with a large enough effect; inconclusive means small, poorly fitted or top-dose-only effect, or another doubt; inactive means no such curve, though single readings can be large; an effect the other way counts as inactive or inconclusive. Unless noted, on the % scale 0 is the no-effect control and ±100 the full control effect.

SMILES	IMPase inh	IMPase Li cell	PNC assembly inh	ALDH1A1 inh	ALOX12 inhib	HPGD block
Oc1c(C(Nc2nccs2)c2ccc(C(F)(F)F)cc2)ccc2cccnc12 (stereo not given)	nt	3%	nt	-3%	nt	nt
CCCCCCCCCCCCC/C=C/[C@@H](O)[C@H](CO)NC(=O)CCCCCCC	nt	-4%	nt	-8%	2%	-14%
COc1cc(S(=O)(=O)N2CCOCC2)cc(C(=O)c2nccn2C)c1OC	-1	-3%[38.3 µM]	-88*	1%	6%	-1%
O=S(=O)(c1ccccc1)c1cccc(S(=O)(=O)N2CCCCC2)c1	-6	24%[38.3 µM]	-3	2.2µM*	-4%	-11%
CCn1c2ccc(C)cc2c2nnc(NN)nc21	nt	4%	49	25µM*	1%	-13%
COc1cc(NC(=O)Cn2cc(S(=O)(=O)N3CCC(C)CC3)c3ccccc3c2=O)cc(OC)c1OC	2	nt	nt	nt	nt	nt
CCOc1ccc(C2CC(=O)c3c([nH]c(C(=O)OCCOc4ccccc4)c3C)C2)cc1 (stereo not given)	-2	nt	nt	nt	nt	nt
Nc1nc2ccc(C(=O)NCCOC(=O)C3CCCCC3)cc2s1	nt	14%	nt	10µM*	nt	nt
Fc1ccc(Nc2ccnc(-c3ccccc3C(F)(F)F)n2)cc1	nt	6%	nt	2%	nt	nt
COCCn1c(=O)c(-c2ccc(Cl)cc2)nc2cnc(OCc3ccccc3)nc21	nt	-15%	nt	?	nt	nt
COC(=O)C(C)N(C(=O)c1cccc(Cl)c1)c1c(C)cccc1C (stereo not given)	7	49%[38.3 µM]	-92*	?	4%	-8%
CCn1c(SCC(=O)N2CCc3ccccc32)nnc1-c1ccncc1	5	22%[38.3 µM]	?	-2%	-8%	-12%
O=C(CC12CC3CC(CC(C3)C1)C2)NCc1ccncc1	-6	14%[38.3 µM]	-84*	-3%	-2%	-8%
CCOC(=O)CSC1=C(C#N)C(c2ccccc2)C(C(C)=O)=C(C)N1 (stereo not given)	5	-2%[38.3 µM]	76	32µM*	5%	-21%
Cc1ccc(S(=O)(=O)N2CCN(C(=O)CSc3nc4ccccc4o3)C2)cc1	2	-1%[38.3 µM]	2	0%	-8%	-5%
O=C(CN1CCOCC1)Nc1cc(C(F)(F)F)ccc1Cl	nt	24%	nt	14%	nt	nt
Cn1c(NCCCO)nc2c(c1=O)C1(CCCCC1)Cc1ccccc1-2	-1	-7%[38.3 µM]	3	?	-6%	?
O=C(CCCSc1nnnn1-c1ccccc1)c1ccc(F)cc1	-4	18%[38.3 µM]	-22	1.3µM*	-3%	-16%
S=C(NCc1ccco1)Nc1ccccn1	nt	6%	nt	?	nt	nt
COc1ccc(OC)c(NC(=O)CSCC(=O)O)c1	-3	13%[38.3 µM]	55	20µM*	-1%	-14%
CC(=O)Oc1ccc2oc(=O)c3c(c2c1)CCCN3C(=O)CN1CCN(c2ncccn2)CC1	0	-8%[38.3 µM]	66	?	-10%	-9%
Cc1cccc2cc(CN(C(=S)NCC(C)C)C3CCCC3)c(=O)[nH]c12	13	14%	17	-4%	2%	-9%
COc1ccc(N=Cc2[nH]c3ccccc3c2O)cc1	nt	15%	nt	13µM*	nt	nt
N[C@H](C(=O)O)c1cccc(O)c1	?	-15%	nt	14%	3%	-10%
COc1ccc(OC)c(N(CC(=O)Nc2cccnc2)S(C)(=O)=O)c1	-3	16%[38.3 µM]	18	5%	0%	-2%
SMILES	IMPase inh	IMPase Li cell	PNC assembly inh	ALDH1A1 inh	ALOX12 inhib	HPGD block
CN(C)c1ccc(N=Cc2nc(-c3ccccc3)oc2OC(=O)c2ccccc2)cc1	nt	-16%	27	-11%	1%	-13%
N#Cc1ccccc1NC(=O)Nc1cccc(Cl)c1	11	-14%[38.3 µM]	?	?	-6%	-5%
CCCC[C@]1(C2CCCC2)Cc2cc(OCC(=O)O)c(Cl)c(Cl)c2C1=O	7	nt	nt	nt	-12%	nt
c1ccc(N2CCN(Cc3nnc(-c4ccc5c(c4)OCO5)o3)CC2)cc1	-3	nt	nt	nt	nt	nt
O=C(O)c1nc(-c2ccccc2)[nH]c1C(=O)O	nt	-3%	nt	-8%[13.5 µM]	-5%[11.4 µM]	-13%
CCCC(c1nnnn1CC(=O)OCC)N(Cc1cc2c(C)cc(C)cc2[nH]c1=O)C1CCCC1 (stereo not given)	-11	7%[38.3 µM]	-2	8.9µM*	-1%	-19%
COc1ccc(CCNC2CC(=O)N(CCc3ccc(OC)c(OC)c3)C2=O)cc1OC (stereo not given)	-6	17%[38.3 µM]	3	6.3µM*	-2%	-11%
Cc1c(C(=O)N2CCCCC2)sc(N)c1C#N	0	-15%[38.3 µM]	-19	?	-4%	13µM*
COc1ccc(N2CCC(CNC(=S)Nc3cccc(C)c3)C2)cc1 (stereo not given)	nt	5%	-3	25µM*	-30%	-9%
CCOc1ccc(C(=O)CN2CCN(S(=O)(=O)c3ccc(Br)cc3)CC2)cc1	0	-6%[38.3 µM]	7	22µM*	-16%	-5%
FC(F)(F)c1ccccc1-c1ccc2ncnc(NCCN3CCOCC3)c2c1	nt	6%	nt	10%	nt	nt
O=C1CSc2ccccc2N1Cc1ccccc1F	7	1%[38.3 µM]	?	22µM*	-3%	-31%
Cc1cc2c(cc(C(=O)NCc3cccnc3)n2Cc2ccc(Cl)cc2)o1	6	15%[38.3 µM]	-2	6.3µM*	?	18µM*
CCN1CCN(C(=O)C(C)Nc2ccc(OC)cc2OC)CC1 (stereo not given)	nt	8%	nt	?	nt	nt
CC(C)Cn1c(SCC(=O)N2CCN(S(=O)(=O)c3ccccc3)CC2)nc2ccccc21	21	7%[38.3 µM]	7	13µM*	-5%	-10%
O=C1Nc2ccccc2C(O)(C(=O)NCc2ccc3c(c2)OCO3)N1c1ccccc1 (stereo not given)	15	6%[38.3 µM]	-12	?	-2%	-19%
O=c1oc2cc(O)c(Cl)cc2c2ccccc12	nt	7.1µM*	-6	-14%	-1%	-30%
c1cn(-c2cc(-c3ccc4c(c3)OCO4)ncn2)cn1	nt	-8%	nt	?	nt	nt
O=C(NCCCN1CCOCC1)c1ccc(-n2c(=O)c(=O)[nH]c3ccccc32)cc1	nt	nt	nt	9%	-1%	-3%
COCC(=O)NCc1ccc2c(c1)cc(C)n2C	nt	18%	-113*	2%	0%	25µM*
CCc1nnc2c3ccccc3nc(Nc3ccc(F)cc3C)n12	5	nt	nt	nt	nt	nt
COc1ccc(C2CC(c3c(-c4ccccc4)c4cc(Cl)ccc4[nH]c3=O)=NN2S(C)(=O)=O)cc1 (stereo not given)	2	30%[38.3 µM]	-13	0.4µM*	1%	-7%
O=C(Nc1cccc(Cl)c1)c1cccc(Oc2ccc([N+](=O)[O-])cc2Cl)c1	nt	6%	-4	10µM*	2%	-4%
